# Rows were chosen to be rich in hits. Some 19% of all compounds tested hit in one or more screens of this group.
# TDP1 cell CPT: growth inhibition of DT40 Tdp1-/-;hTDP1 cells with camptothecin (screen for TDP1 inhibitors) | chicken DT40 Tdp1-/-;hTDP1 cells + 20 nM CPT, ATP luminescence, 48 h | Potency, µM (doses to about 46.2 µM), for inactives: top-dose activity change, negative = growth inhibition, usual class: inhibitors | 12% of 420,000 active | AID 686979; also: nearly all actives have a fitted effect of over 55% in size
#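 Cell growth measured by CellTiter-Glo luminescence after a minimum 48 h, 37 C compound exposure with 20 nM CPT in Tdp1-knockout DT40 cells stably expressing hTDP1, seeded 400/well; qHTS titration format.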
# HT1080 IDH1KD tx: kills HT-1080 cells with IDH1 knockdown; Potency, µM (titrated, usually from 46.1 µM), for inactives: top-dose activity, negative = toxicity, usual class: cytotoxic; 2% of 360,000 active; AID 686971; HT-1080 IDH1 knockdown viability, ATP luminescence, 48 h;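 also: 0% = DMSO wells and -100% = cell-free medium wells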
#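 In this qHTS, HT-1080 cells depleted of IDH1 are exposed for 48 h at 37 °C to compound titrations. Toxicity is scored from CellTiter-Glo luminescence, with DMSO as full viability and medium alone as none.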
# KB-3-1 cytotox: KB-3-1 parental cell cytotoxicity | Potency, µM (titrated, usually from 46.1 µM), usual class: cytotoxic | AID 1347075 | 1.4% of 400,000 active | KB-3-1 viability, CellTiter-Glo ATP luminescence, 72 h; also: nearly all actives have a fitted effect of over 60% in size
#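 Viability of parental KB-3-1 cells, measured by CellTiter-Glo luminescence, followed a 72 h incubation at 37 °C with pinned compounds in phenol-red-free DMEM containing 10% FBS.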
# KB-V1 cytotox: KB-V1 MDR subline cytotoxicity. 3.4% of 400,000 active. KB-V1 MDR cells viability, CellTiter-Glo, 72 h. Potency, µM (doses to about 46.1 µM), actives largely listed as cytotoxic. AID 1347076; also: nearly all actives have a fitted effect of over 60% in size
#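 Cells of the MDR subline KB-V1 are plated, dosed with compound at multiple concentrations, and incubated 72 h at 37 degrees C; CellTiter-Glo is then added and luminescence read after 10 min.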
# HT1080NT lethal: kills 2HG-producing HT-1080-NT fibrosarcoma cells. HT-1080-NT fibrosarcoma viability, CellTiter-Glo ATP luminescence, 48 h. Potency, µM (titrated, usually from 46.1 µM), for the others: at the highest dose activity, negative = less viability, most hits filed as cytotoxic. 1.6% of 360,000 active. AID 686970;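 also: NT is the 2HG producing partner of a matched IDH1 knockdown line; 0% = DMSO-treated cells and -100% = media-only wells without cells; nearly all actives have a fitted effect of over 55% in size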
#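 Fibrosarcoma NT cells, 750 per well in 5% FBS RPMI, were exposed to compound for 48 hours. Viability: CellTiter-Glo luminescence.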
# TDP1 cell noCPT: qHTS for Inhibitors of human tyrosyl-DNA phosphodiesterase 1 (TDP1): qHTS in cells in absence of CPT. DT40 Tdp1-/- hTDP1 cells, no CPT, ATP luminescence, 48 h. Potency, µM (highest dose often 46.2 µM), for the others: top-dose activity change, negative = growth inhibition, usual class: inhibitors. 15% of 420,000 active. AID 686978, 2013; also: nearly all actives have a fitted effect of over 55% in size
#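 A cellular qHTS used chicken DT40 cells lacking endogenous Tdp1 but carrying stably transfected human TDP1. Compounds were applied without camptothecin, and cell growth kinetics were judged by ATP-dependent luminescence after ≥48 hr.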
# * hit, by the source's call; i = inactive; ? = inconclusive; nt = not tested or not shown; ! = not confirmed by another sample; [ ] = dose if it differs, or a comment. Calls follow the shape of the dose curve; as a rule, active = well fitted curve in the direction sought with a large enough effect; inconclusive = small, poorly fitted or top-dose-only effect, or another doubt; inactive = no such curve, though single readings can be large; an effect the other way counts as inactive or inconclusive. Unless noted, % is scaled to controls: 0 for no effect and ±100 for the full control effect; potency is read from the fitted curve at half-maximal effect.
SMILES,TDP1 cell CPT,HT1080 IDH1KD tx,KB-3-1 cytotox,KB-V1 cytotox,HT1080NT lethal,TDP1 cell noCPT
COc1ccc(C2=Nn3c(nnc3-c3ccccn3)SC2)cc1,?,-1%,?,15µM*,-17%,?
CCOc1ccc(C2C=C(c3ccc(F)cc3)Nc3ncnn32)cc1 (centres undefined),-21%,-2%,i,i,2%,?
Cc1ccc(-c2csc(=Nc3ccccc3)n2Cc2ccc3c(c2)OCO3)cc1,15µM*,nt,i,i,nt,9.2µM*
Cc1ccc(-n2nc3c(c2NC(=O)/C=C\c2ccc4c(c2)OCO4)CSC3)cc1,?,4%,?,?,8%,18µM*
COC(=O)c1c(N2C(=O)CC(Sc3ccccc3C(=O)O)C2=O)sc2c1CCCC2 (centres undefined),?,18%,i,i,7%,7.3µM*
O=C(CCc1ccc(S(=O)(=O)N2CCOCC2)cc1)Nc1ccccc1F,-5%,-3%,i,i,6%,-29%
N#Cc1ccccc1S(=O)(=O)N1CCN(S(=O)(=O)c2ccc(Br)c(C(=O)O)c2)CC1,13%,15%,i,i,22%,-3%
Cc1noc(C)c1C(=O)N1CCN(C(=O)c2sc3cc(Cl)ccc3c2Cl)CC1,?,-3%,i,23µM*,-5%,-24%
COc1cccc(/C=C(\C#N)c2nc3ccccc3[nH]2)c1OCC(=O)O,-3%,-3%,i,?,-2%,11%
Fc1cccc(F)c1/C=N/NC(=S)Nc1cccnc1,?,7%,i,i,8%,-11%
CC1=CC(C)(C)NC(=S)N1c1cccc(C)c1,?,8.9µM*!,i,i,8.9µM*!,?
O=C(OCc1ccc(F)cc1)c1cc(S(=O)(=O)N2CCCCC2)ccc1N1CCOCC1,29µM*,-4%,?,?,-6%,12µM*
Cc1ccc(NC(=O)Nc2cccs2)nc1,-28%,-3%,i,i,0%,-17%
O=C1Nc2ccc(Br)cc2C1Cc1ccccc1F (centres undefined),38%,-2%,i,i,2%,5%
O=C(CN(c1ccc(Cl)cc1)S(=O)(=O)c1ccccc1)N/N=C/c1ccco1,-13%,-8%,i,i,-12%,-39%
COC(=O)[C@@]12C[C@@H](CC(=O)NCc3ccc(C)o3)C(=O)N(Cc3ccc4c(c3)OCO4)C1=CCC(C)(C)C2,21µM*,?,i,?,?,12µM*
CCC1CCCCN1C(=O)CSc1nc(-c2ccc(OC)c(OC)c2)cc(C(F)(F)F)n1 (centres undefined),?,nt,i,?,nt,23µM*
Cc1ccc2nc(NC(=O)C3CCCN(S(=O)(=O)c4cccnc4)C3)sc2c1 (centres undefined),23µM*,-19%,i,i,-14%,16µM*
CC(NC(=O)CCl)c1ccc(Cl)c(Cl)c1 (centres undefined),16µM*,16µM*,?,i,?,18µM*
Cn1c(=O)[nH]c(NCCc2ccc(O)cc2)c([N+](=O)[O-])c1=O,28%,15%,i,i,8%,1%
C=CCNC(=O)C1CC2Cn3c(nc4cc5ccccc5cc43)C2N1C (centres undefined),11%,15%,i,?,12%,0%
Cc1cccc(C(=O)Nc2ccc(S(=O)(=O)N(Cc3ccccc3)c3ccccc3)cc2)c1,?,nt,i,?,nt,10µM*
Cc1ccc(NC(=O)C2CCCN(S(=O)(=O)c3c(C)noc3/C=C/N(C)C)C2)cc1F (centres undefined),?,?,i,i,6%[9.24 µM],18µM*
COc1ccc(S(=O)(=O)N2CCCCC2)cc1NC(=O)c1c(F)cccc1Cl,?,-7%,i,i,-4%,16µM*
Cc1ccc(S(=O)(=O)Nc2cccc(-c3ccc(N4CCCCC4)nn3)c2)s1,?,nt,i,i,nt,?
SMILES,TDP1 cell CPT,HT1080 IDH1KD tx,KB-3-1 cytotox,KB-V1 cytotox,HT1080NT lethal,TDP1 cell noCPT
O=C(COc1coc(CN2CCc3ccccc32)cc1=O)NCCc1ccccc1,?,1%,i,i,4%,18µM*
O=C(Nc1cccc(-c2nnc(-c3ccccc3)o2)c1)c1ccc(Br)o1,18µM*,?,i,21µM*,-22%,?
COc1ccc2c(c1)CC(C(=O)NCCCN1CCN(c3ccc(F)cc3)CC1)CO2 (centres undefined),21µM*,nt,i,i,nt,26µM*
O=C(NCCC1CCCCN1S(=O)(=O)c1ccc(F)cc1)C(=O)NC1CCCC1 (centres undefined),?,-4%,i,i,1%,?
Cc1c[nH]c2cccc(OCC(O)CNC(C)(C)C)c12 (centres undefined),5%,3%,i,i,14%,-6%
CCSc1ncc(Cl)c(C(=O)N(Cc2ccccc2)Cc2ccco2)n1,?,nt,nt,nt,nt,16µM*
COc1ccc(S(=O)(=O)NCc2ccccn2)cc1OC,8%,22%,i,i,13%,-3%
Cc1ccc(SCCC(=O)Nc2ccccc2Br)cc1,7%,10%,i,i,13%,-9%
COc1ccccc1-c1nccc(NC2CCNCC2)n1,-3%,nt,nt,nt,nt,0%
CCn1c(=O)c2sccc2n2c(CCCC(=O)N3CCN(c4cccc(Cl)c4)CC3)nnc12,18µM*,nt,i,i,nt,16µM*
CCCCC(=O)N(C)c1c(C)nc2ccc(C(=O)N3CCN(C(=O)c4ccco4)CC3)cn12,-23%,2%,i,i,3%,-13%
CN(C)c1ccc(-c2nc3cnccn3c2Nc2cccc(C(F)(F)F)c2)cc1,26µM*,nt,i,i,nt,?
O=C(NCCCN1CCOCC1)c1cc(-c2ccc(F)cc2)nc2ccccc12,?,-9%,i,i,4%[9.24 µM],-26%
O=C1Nc2cc(C(=O)N3CCOCC3)ccc2S/C1=C\c1ccccc1,?,-2%,i,?,4%,23µM*
COc1c(Br)cc(Br)cc1C(=O)Nc1ccccc1N1CCCC1,?,-12%,i,i,-1%,?
CC1CCCN(C2=NC(=O)/C(=C/c3cn(-c4ccccc4)nc3-c3cccc(S(=O)(=O)N(C)C)c3)S2)C1 (centres undefined),16µM*,8%,i,i,-2%,12µM*
COc1ccc(CNc2ncnc3ccc(-c4ccccc4CN(C)C)cc23)c(OC)c1,21µM*,nt,nt,nt,nt,10µM*
CC1CCC(NC(=O)CN(C)CC(=O)Nc2ccc(F)cc2)CC1 (centres undefined),-18%,-1%,i,23µM*,0%,-14%

# Compound activity deposited in PubChem by National Center for Advancing Translational Sciences (NCATS).
